# In ChEMBL document CHEMBL3988442, “University of Dundee, Small-Polar-MMV Screening Library” (2021):
# In all, about 48,000 compounds went through this assay and about 13,000 (27%) showed an effect of 50% or more. Some of the results follow.
# Test system: Wolbachia pipientis
# Experiment: Anti-Wolbachia Cell-Based Screen
# Assay type: functional
# Design: scale not given: in the data most compounds retested in dose-response had high values
# Conditions: 5 µM
row,Structure (SMILES),Percent Effect [%]
1,N#Cc1ccc(OC2CCN(C(=O)Cc3cccs3)CC2)nc1,12.26
2,CC(C)(C)c1cnc(CNCC2CCCN2c2cccnn2)o1 (stereo not given),10.11
3,CN(C)S(=O)(=O)N1C[C@@H]2CC[C@H](C1)N(Cc1ccc3[nH]ccc3c1)C2,10.36
4,CCn1cc(NC(=O)NCCN2CCc3ccccc3C2)cn1,123.6
5,O=C(NCCC1CN(Cc2c[nH]cn2)CCO1)Nc1ccccc1 (stereo not given),-0.1872
6,Clc1ccc2oc(C3CCN(Cc4cccnc4)CC3)nc2c1,-21.47
7,Cc1ccnc(C2CN(Cc3ccc(-c4ccccc4C(=O)O)o3)C2)n1,103.2
8,Cn1ncc(N2CCC(CNC3CC(C)(C)CC(C)(C)C3)C2)cc1=O (stereo not given),8.981
9,CCc1nnc2n1CCN(Cc1nc(-c3ccoc3)no1)C2,-0.9507
10,CC(C)(C)CC(=O)N1CSCC1C(=O)NC1=NCCS1 (stereo not given),6.289
11,O=C(NCCn1ccc(-c2ccccn2)n1)C1CC1,-0.9217
12,CN(CCc1cnn(C)c1)C(=O)Cn1c(=O)[nH]c2ccccc21,117.9
13,N#CCCNC(=O)CN1CCC(c2cc3ccccc3[nH]2)CC1,7.04
14,O=C(O)C(F)(F)F.O=C(O)C(F)(F)F.c1ccc(CN2CCC3(CC2)CCN(c2ccccn2)C3)nc1,79.01
15,CC(=O)Nc1ccc(C(=O)N2CCOc3nc(C)ccc32)cc1,-10.66
16,CCc1nnc(CN2CCC(N3CCN(CC)C3=O)CC2)o1,119.1
17,Cc1ccc(CN2C[C@@H](N(C)C)[C@H]3OCCC[C@H]32)o1.O=C(O)C(F)(F)F.O=C(O)C(F)(F)F,-10.94
18,CN(CC(=O)N1CCCC1)Cc1nc2c(cnn2C)c(=O)[nH]1,28.73
19,COc1cc(-c2cccc3c2OC(CN)C3)ccc1O (stereo not given),12.42
20,COc1ccc(NC(=O)Cc2c(C)nc3c(c2C)c(=O)[nH]n3C)cn1,22.04
21,Cc1nn(CC(=O)O)c(C)c1NS(=O)(=O)c1cccc2ccccc12,85.86
22,CCn1nc(C)c2ccn(CC(=O)NC(C)C)c(=O)c21,83.24
23,Cc1nc(O)cc(C2CCN(Cc3ccc(F)c(F)c3)C2)n1.O=C(O)CC(O)(CC(=O)O)C(=O)O (stereo not given),92.59
24,O=C(O)C(F)(F)F.O=C([C@H]1CC[C@@H]2[C@@H](CCN2Cc2ccsc2)O1)N1CCOCC1,-4.642
25,CCc1nc(C2CCCN2CC(=O)Nc2c(C)nn(C)c2C)no1 (stereo not given),-9.932
26,CCc1nsc(NC2CC(=O)N(C3CC3)C2)n1 (stereo not given),5.167
27,c1ccc(NCc2ccsc2)c(Cn2cncn2)c1,3.372

row,Structure (SMILES),Percent Effect [%]
1,CCN1CC2(CCC1=O)CCN(Cc1cccc(C#N)c1)CC2,-7.959
2,CCCc1nc(C)cc(NCCc2nnc(N)s2)n1,113
3,CCN(Cc1ccc2c(c1)OCO2)c1ncc(S(N)(=O)=O)s1,-18.45
4,Cc1nc(C)n(C2CCCN(C(=O)c3sccc3C3CC3)C2)n1 (stereo not given),-8.521
5,COc1cccc(OCCCc2cncc(C(N)=O)c2)c1,-6.464
6,CC(C)N1CCCC2(CCN(Cc3noc(C4CCCC4)n3)C2)C1=O (stereo not given),17.18
7,Cc1ccc(OCC(=O)NS(=O)(=O)c2c(C)noc2C)cc1C,20.27
8,OCC(O)CSCc1cn(-c2ccc(Cl)c(Cl)c2)nn1 (stereo not given),-1.515
9,Cc1cc(CS(=O)(=O)NCC2CCCCC2)on1,-6.001
10,COCc1c(C(=O)N2CCCC(C(=O)c3nccn3C)C2)noc1C (stereo not given),-5.481
11,CN1CCN(c2cc(N3CCCC3CO)ncn2)Cc2ccccc21 (stereo not given),10.62
12,CC(NC(=O)NCc1cc[nH]n1)c1ccc2c(c1)CCC(=O)N2 (stereo not given),-0.03999
13,Cc1cccc(CN2CCCC3(CCN(CC(=O)N(C)C)C3=O)C2)n1.O=C(O)C(F)(F)F (stereo not given),-13.27
14,COc1ccc(C(=O)Nc2cc(CC(C)C)nn2C)cc1,109.3
15,Cc1cccc(COc2ccc(C(C)NS(N)(=O)=O)cc2)c1 (stereo not given),134.5
16,CCn1cnnc1CNC(=O)Cc1ccc2c(c1)OCCO2,101.5
17,O=C1Nc2ccccc2C12CCCN(Cc1ccc3c(c1)OCCO3)C2 (stereo not given),-17.7
18,Cn1cc(C(=O)N2CC[C@@]3(O)CCN(C(=O)C4CCCC4)C[C@H]3C2)cn1,2.716
19,CN(C)C1Cc2ccccc2N(S(=O)(=O)c2ccccc2C#N)C1 (stereo not given),-15.96
20,COCCN1CCc2c(CNC(=O)c3nccn3C)cncc2C1.Cl.Cl.Cl,-25.03
21,O=C(CN1CCOC(Cn2cccn2)C1)NC(C1CC1)C1CC1 (stereo not given),-1.772
22,CC(CNC(=O)N1CCN(Cc2ccon2)CC1)Cc1cccs1 (stereo not given),-18.64
23,CC(C)N1CCC(Nc2ccn(CCC#N)n2)C1=O (stereo not given),1.087
24,CC(C(=O)NC(C)(C)C)S(=O)(=O)Cc1noc(C(C)(C)C)n1 (stereo not given),3.309
25,CNC(=O)Cc1ccccc1NC(=O)C1CCN(C2CCCCC2)C1 (stereo not given),-1.289
26,Cn1cccc1C(=O)N1CCC2(CCN(C(=O)c3cccnc3)C2)CC1.O=C(O)C(F)(F)F,51.82
27,Cn1ccc2c(-c3cc(N)nc(N4CCOCC4)n3)ccnc21,88.78

row,Structure (SMILES),Percent Effect [%]
1,COCc1ccc(C(=O)N2CCCN(c3ccc(F)cc3)CC2)s1,-6.209
2,CN1CCCN(C(=O)NCCOc2ccc3c(c2)OCO3)CC1,115.1
3,O=c1[nH]c2c(c(=O)n1C1CCCCC1)CCC2Nc1ccccc1Cl (stereo not given),4.437
4,CNC(=O)NC(=O)C(C)N1CCCc2cc(OC)ccc2C1 (stereo not given),-11.16
5,C[C@@H]1CN(C(=O)CCN2CCCC2)CC[C@@]1(O)C1CCOCC1,18.72
6,CC(C)NC(=O)c1nc2c(s1)CCCN2Cc1ccccc1,-9.51
7,CN(C)CCN1C[C@@H]2CN(S(=O)(=O)c3cccs3)C[C@@H]2C1=O.O=C(O)C(F)(F)F,-17.1
8,CC(C)C(NC(=O)Nc1cnn(CC(N)=O)c1)c1ccc(Cl)cc1 (stereo not given),4.509
9,CC(C)NC(=O)[C@]12COC[C@H]1CN(Cc1cnn(C)c1)C2,82.27
10,CC(C)c1ncc(CN2C[C@@H](CN3CCC(O)CC3)[C@@H](CO)C2)cn1,-17.14
11,Cc1cc(NC(=O)CN2CCc3nn(C)c(=O)cc3C2)no1,-3.841
12,O=C(NCc1cnc2n1CCN(Cc1ccoc1)C2)c1ccno1.O=C(O)C(F)(F)F,0.5733
13,COCc1cccc(C(=O)N2CCCN(C(=O)OCC(C)C)CC2)c1,8.994
14,Cc1nn(C)c2nc(N3CCC(C(O)Cc4ccccc4)CC3)sc12 (stereo not given),-11.76
15,CCS(=O)(=O)NCCNc1cc(-n2cccc2)ncn1,9.537
16,Cc1noc([C@@H]2C[C@H]3OCC[C@H]3N(S(=O)(=O)c3cccnc3)C2)n1.O=C(O)C(F)(F)F,-2.374
17,COCc1ccccc1C(=O)N1CCn2c(nnc2C(C)C)C1,6.004
18,CN1C[C@@H]2CN(C(=O)NCc3ccccc3)CCC[C@]2(C(=O)O)C1.O=C(O)C(F)(F)F,10.95
19,CC(NCc1ccccc1Cl)c1ccc2[nH]c(=O)[nH]c2c1 (stereo not given),97.6
20,Cc1nc(-c2ccccc2)sc1CSC(C)C(N)=O (stereo not given),-3.877
21,CN(CCc1ccncc1)c1cnn(C)c(=O)c1Br,103
22,Cc1ccc(C(=O)N2CCc3c(CNc4ncccn4)cncc3C2)o1.Cl,96.21
23,CC(C)(C)NS(=O)(=O)c1ccccc1CNCc1ccccc1,8.138
24,Cn1cc(CN2CCC[C@]3(C[C@@H](Oc4ncccc4F)CO3)C2)cn1.O=C(O)C(F)(F)F.O=C(O)C(F)(F)F,104.4
25,O=C(c1ccc(-n2cnnc2)cc1Cl)N1CCCC2(CCNC2)C1 (stereo not given),-4.992
26,Cc1cnccc1CN(C)C(=O)c1ccc(Cn2cnnn2)cc1,-17.07
27,COc1ccccc1OCc1cc(C(=O)N2CCN[C@H](C)C2)n[nH]1,8.163

row,Structure (SMILES),Percent Effect [%]
1,Cn1cc(CN2CC[C@@H]3[C@@H](CCC(=O)N3CCc3c[nH]cn3)C2)cn1,6.547
2,Cc1cccc(CN2CCC3(CC(C(=O)NCC(C)C)=NO3)C2)c1 (stereo not given),117.4
3,Cn1cnnc1S(=O)(=O)C1CCN(S(=O)(=O)C2CC2)CC1,-4.739
4,CSc1ccsc1C(=O)NC(C)c1ccc2c(c1)CCC(=O)N2 (stereo not given),-17.83
5,CC(C)c1csc(C2CCCN(C(=O)Cn3ccccc3=O)C2)n1 (stereo not given),-10.1
6,CCC[C@@H]1CN(C(=O)c2cc(-c3cccs3)n(C)n2)C[C@H]1NS(C)(=O)=O,96.45
7,COC(=O)[C@@H](NC(=O)c1coc(COc2cccc(F)c2)n1)C(C)C,-6.139
8,COc1ccc(F)cc1C[S+]([O-])CC(=O)NCc1ccccc1 (stereo not given),-20.74
9,CCc1nnc(CNc2ccc(CC(=O)N3CCSCC3)cc2)o1,7.337
10,CN(Cc1ccc(C2CC(=O)Nc3n[nH]cc32)o1)S(C)(=O)=O (stereo not given),5.804
11,Cc1ccc(C(=O)N2CCN(CCCSCC#N)CC2)o1,-4.6
12,CC(C)NC(=O)NCc1cc(-c2ccco2)n(CC(F)(F)F)n1,112.4
13,O=C(O)C(F)(F)F.O=C(c1ccc[nH]1)N1CCCn2c(CNC3CCC3)nnc2C1,88.36
14,CCN(CC)C(=O)CN(C)C(=O)c1cc(-c2cccc(Cl)c2)no1,-12
15,O=C(O)CC(O)(CC(=O)O)C(=O)O.c1cncc(-c2nccc(CN3CCCC3)n2)c1,-12.77
16,COc1cccc(F)c1C(C)NC(=O)NCc1ccnc(C)n1 (stereo not given),15.11
17,COC(=O)NCC(=O)NC1CC(C)(C)Cc2oc(C)cc21 (stereo not given),-2.578
18,CCN(c1ccc(C(=O)NCc2cc[nH]n2)cc1)C(C)C,-0.1162
19,CC1c2ncc(Cn3cncn3)n2CCN1C(=O)N(C)C (stereo not given),113.2
20,COc1ccc(C(=O)Cn2cnnc2[S+](C)[O-])cc1Cl (stereo not given),-30.86
21,F[C@@H]1CN(CC2CC2)C[C@@H]1OCc1nc2ccc(C(F)(F)F)cc2[nH]1,-10.92
22,C1CC1c1nsc(N2CCN(C3CC3)CC2)n1,-1.801
23,O=C(c1cccnc1O)N1CCOC(c2ccc(Cl)cc2)C1 (stereo not given),-6.348
24,O=C(O)C(F)(F)F.O=c1cc(CNS(=O)(=O)C2CC2)nc2n1CCCN(CC1CC1)C2,107
